# Results filed as inconclusive are left out. Values without a mark were called inactive. Activity calls are given as the source filed them. The call rests on the fitted dose curve; in most records, active means well fitted curve in the direction sought with a large enough effect; inconclusive means small, poorly fitted or top-dose-only effect, or another doubt; inactive means no such curve, though single readings can be large; an effect the other way counts as inactive or inconclusive.
# Key:
# PA-1 = assay: Primary qHTS to identify gynecologic anti-cancer compounds using libraries of approved drugs and bioactive compounds (AID 1345084); conditions: Gynecologic cancer cell panel viability, ATPlite luminescence, 48 h; series mostly up to 57.5 µM; further: nearly all actives have a fitted effect of over 55% in size
# Method in brief: (§1)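 Cells, 1,000 per well, were allowed to settle for 16 h at 37 C before compound addition. Five concentrations were tested for 48 h, and viability was read by ATPlite luminescence after 15 min at room temperature.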
# Tov-21-G = assay: as above; conditions: Gynecologic cancer cell panel viability, ATPlite luminescence, 48 h; series mostly up to 57.5 µM
# Method in brief: as §1
# Tov112D = assay: as above; conditions: Gynecologic cancer cell panel viability, ATPlite luminescence, 48 h; series mostly up to 57.5 µM
# Method in brief: as §1
# [1] = qHTS assay to identify inhibitors of the type 1 interferon - major histocompatibility complex class I in skeletal muscle: Counter screen cell viability and HiBit confirmation (AID 1347412); conditions: iHSKM muscle cells + IFN-b, HiBiT or CellTiter-Glo, 24 h; for activity change, negative = inhibition: at 45.9 µM (top of the series); on all read-outs here: nearly all actives have a fitted effect of over 60% in size
# Method in brief: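 HLA-B*08:01–HiBiT knock-in immortalized human myoblasts (C25cl48) stimulated with 4.0 ng/ml human IFN-beta and dosed with compound in a 12-point 1:3 titration (top final 46 uM). After 24 hrs at 37 C, HiBiT lytic luminescence or CellTiter Glo ATP read out.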
# OV90 = assay: Primary qHTS to identify gynecologic anti-cancer compounds using libraries of approved drugs and bioactive compounds (AID 1345084); conditions: Gynecologic cancer cell panel viability, ATPlite luminescence, 48 h; series mostly up to 57.5 µM; further: nearly all actives have a fitted effect of over 55% in size
# Method in brief: as §1
# SKOV3 = assay: as above; conditions: Gynecologic cancer cell panel viability, ATPlite luminescence, 48 h; series mostly up to 57.5 µM
# Method in brief: as §1
# [2] = Drug repurposing screens with cells derived from glioblastoma tumor samples (AID 1345199); conditions: GBM patient neurospheres viability, ATP luminescence, 48 h; further: nearly all actives have a fitted effect of over 40% in size
# Method in brief: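 Four patient lines of CD133+ GBM neurospheres were screened at several concentrations; hits were retested in those lines plus three slower-growing GBM lines, using 48-hour treatment and ATP-based viability.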
# [3] = at 45.9 µM (top of the series), tumour line B
# [4] = at 45.9 µM (top of the series), tumour line D
# [5] = at 46 µM (top of the series), tumour line A
# [6] = at 46.1 µM (top of the series), tumour line C
# On the % scale 0 is the no-effect control and ±100 the full control effect; potency means the concentration at half of the fitted maximal effect.
compound,measurement,setting,value
OCCCNc1cc(-c2ccnc(Nc3cccc(Cl)c3)n2)ccn1,Potency,PA-1,100 nM (active)
same,Potency,Tov-21-G,158 nM (active)
same,Potency,Tov112D,316 nM (active)
same,Potency,[1]; HiBiT,125 nM (active)
same,"activity change, negative = inhibition",[1]; Viability,15.1%
CC(C)c1cc(C(=O)N2Cc3ccc(CN4CCN(C)CC4)cc3C2)c(O)cc1O,Potency,OV90,501 nM (active)
same,Potency,PA-1,501 nM (active)
same,Potency,Tov-21-G,355 nM (active)
COc1cccc2c(NCc3ccccc3)nc(-n3c(N)nc4ccccc43)nc12,Potency,OV90,25100 nM (active)
same,Potency,[1]; HiBiT,12500 nM (active)
same,Potency,[1]; Viability,17600 nM (active)
CC(C)c1cnn2c(NCc3ccccc3)cc(N[C@@H](CO)[C@H](O)CO)nc12,Potency,PA-1,1000 nM (active)
same,Potency,Tov-21-G,1580 nM (active)
same,Potency,Tov112D,3160 nM (active)
same,Potency,[1]; HiBiT,157 nM (active)
same,"activity change, negative = inhibition",[1]; Viability,18.9%
Cn1cc(-c2ccncc2)c(-c2ccc(OCc3ccc4ccccc4n3)cc2)n1,Potency,OV90,inactive
same,Potency,PA-1,inactive
same,Potency,Tov-21-G,inactive
same,Potency,Tov112D,inactive
N#CCNC(=O)c1ccc(-c2ccnc(Nc3ccc(N4CCOCC4)cc3)n2)cc1,Potency,PA-1,14100 nM (active)
same,Potency,Tov-21-G,14100 nM (active)
same,Potency,Tov112D,inactive
COc1ccc(-c2cc3c(C)nc(N)nc3n(C3CCC(OCCO)CC3)c2=O)cn1 (stereo not given),Potency,OV90,2000 nM (active)
same,Potency,PA-1,2510 nM (active)
same,Potency,SKOV3,1260 nM (active)
same,Potency,Tov-21-G,6310 nM (active)
CC(C)(O)c1cc2nc(-c3cnc(N)nc3)nc(N3CCOCC3)c2s1,Potency,OV90,2820 nM (active)
same,Potency,PA-1,8910 nM (active)
same,Potency,Tov-21-G,3160 nM (active)
O=C(Nc1nc2cccc(-c3ccc(CN4CCS(=O)(=O)CC4)cc3)n2n1)C1CC1,Potency,OV90,inactive
same,Potency,SKOV3,inactive
c1nc2nc(Nc3ccc(N4CCOCC4)cc3)nc(NC3CCCCC3)c2[nH]1,Potency,OV90,inactive
same,Potency,Tov112D,inactive
same,Potency,[1]; HiBiT,6250 nM (active)
Cc1c(CN2CCN(S(C)(=O)=O)CC2)sc2c(N3CCOCC3)nc(-c3cnc(N)nc3)nc12,Potency,OV90,1410 nM (active)
same,Potency,PA-1,1580 nM (active)
same,Potency,SKOV3,562 nM (active)
same,Potency,Tov-21-G,2000 nM (active)
CC(C)(O)CCc1ccc(OCc2cc(-c3cccc(OC(F)F)c3)c3ncccc3c2)cc1,Potency,OV90,inactive
same,Potency,PA-1,inactive
same,Potency,Tov-21-G,inactive
same,Potency,Tov112D,inactive
COc1cc2c(Oc3ccc4[nH]c(C)cc4c3F)ncnc2cc1OCCCN1CCCC1,Potency,PA-1,inactive
same,Potency,Tov112D,12600 nM (active)
CC1(C)O[C@@H]2C[C@@H]3[C@H]4C[C@@H](F)C5=CC(=O)C=C[C@]5(C)[C@@]4(F)[C@@H](O)C[C@]3(C)[C@]2(C(=O)CO)O1,"activity, negative = cell killing",[2]; [3],-7.89%
same,"activity, negative = cell killing",[2]; [4],-1.99%
same,"activity, negative = cell killing",[2]; [5],-7.12%
same,"activity, negative = cell killing",[2]; [6],2.95%
O=c1[nH]c(=O)n(C2CCCO2)cc1F (stereo not given),"activity, negative = cell killing",[2]; [3],-6.45%
same,"activity, negative = cell killing",[2]; [4],-14.2%
same,"activity, negative = cell killing",[2]; [5],-9.36%
same,"activity, negative = cell killing",[2]; [6],-4%
Cc1cc(Nc2cc(NC(=O)c3c(Cl)cccc3Cl)ccn2)nc(N)n1,Potency,[1]; HiBiT,2790 nM (active)
same,"activity change, negative = inhibition",[1]; Viability,21.4%
COC(=O)C[C@](O)(CCCC(C)(C)O)C(=O)O[C@@H]1C(OC)=C[C@]23CCCN2CCc2cc4c(cc2[C@H]13)OCO4,"activity, negative = cell killing",[2]; [6],-97.3%
same,Potency,[2]; tumour line A,224 nM (active)
same,Potency,[2]; tumour line B,316 nM (active)
same,Potency,[2]; tumour line D,1000 nM (active)
same,Potency,[1]; HiBiT,279 nM (active)
same,"activity change, negative = inhibition",[1]; Viability,0.0855%
CC=CC1=C(C(=O)O)N2C(=O)[C@H](NC(=O)[C@H](N)c3ccc(O)cc3)[C@@H]2SC1,"activity, negative = cell killing",[2]; [3],-15%
same,"activity, negative = cell killing",[2]; [4],-0.836%
same,"activity, negative = cell killing",[2]; [5],-26.1%
same,"activity, negative = cell killing",[2]; [6],-17.4%
